Assay results: ChEMBL document CHEMBL3988442, “University of Dundee, Small-Polar-MMV Screening Library” (2021)

molecular target: AMP-activated protein kinase, AMPK (Homo sapiens) (UniProt P54646+O43741+P54619+Q9UGJ0+Q9Y478+Q13131+Q9UGI9); assay: AMP-dependent Kinase enzyme assay. An in vitro enzyme assay that detects ADP turnover that is directly proportional to AMPK activity. This uses naive AMPK that is activated during the assay with MK-8722; type: functional; design: scale not given: direction of the effect not stated beside the values; conditions: 30 µM

Row | Structure (SMILES) | Percent Effect [%]
1 | Cc1cc(CN2CCC(C3CCN(CCc4ccccc4)CC3)C2)[nH]n1 (stereo not given) | -4.05
2 | CS(=O)(=O)NC1CCN(Cc2coc(-c3ccc(Cl)cc3)n2)CC1 | 1.23
3 | CCc1oc(C(=O)NC(C)Cc2cnccn2)cc1CN1CCCC1 (stereo not given) | 0.442
4 | COc1ccc(C(=O)NCc2ccco2)nn1 | -4.45
5 | CC(C)C(=O)NCC(=O)N1CCC2(CC1)c1ccccc1[C@@H](N)[C@@H]2O | 3.94
6 | Cc1ccc(CNc2cc3c(cc2Cl)NC(=O)CO3)cc1C | -0.667
7 | Cc1ccc(Oc2cc(CN)ccn2)cc1C | -98.1
8 | CC(C)(N)C(=O)N1CCCC(C(=O)c2ccc(C(C)(C)C)cc2)C1 (stereo not given) | 17.9
9 | c1csc(N2CCCN(c3ncnc4sccc34)CC2)n1 | 21.9
10 | Cc1nnc(C(C)N2CCN(Cc3noc(C(C)(C)C)n3)CC2)o1 (stereo not given) | -8.02
11 | CSCCC(NC(=O)C1CC1)C(=O)N(C)Cc1ccsc1 (stereo not given) | -0.745
12 | CCCc1nn(Cc2ccc(Br)s2)c(=O)o1 | 9.29
13 | c1ccc(OCCNC2=NCCCN2)cc1 | -8.51
14 | COCCN(CCOC)C(=O)c1cnn(C)c1-n1c(C)ccc1C | -1.28
15 | Cc1cccc(C2(CNC(=O)c3ccnc(N(C)C)c3)CCOCC2)c1 | -0.987
16 | c1csc(N2CCN(c3ncnc4sccc34)CC2)n1 | 18.5
17 | O=C(NCc1ccco1)N1CCOC(c2ccccc2Cl)C1 (stereo not given) | 3.01
18 | Cc1ccc(OCc2occc2C(=O)N2CC[C@H](CO)[C@@H](O)C2)cc1 | 14.2
19 | Cc1nc(NC(=O)C(C)N(C)Cc2cccc(C#N)c2)sc1C (stereo not given) | 7.53
20 | Cc1nc(COC(=O)c2cccnc2C)no1 | 3.04

Row | Structure (SMILES) | Percent Effect [%]
21 | CC(NS(N)(=O)=O)c1ccc(OCc2ccc(F)cc2)cc1 (stereo not given) | 3.51
22 | CCc1csc(CNc2cc(C)nc(-c3cccnc3)n2)n1 | 18.4
23 | CSc1nccc(N2CCC(NCc3ccc4nsnc4c3)CC2)n1 | 2.27
24 | COc1ccc(C(=O)NCC2CCCN(C3CCOCC3)C2)c(O)c1 (stereo not given) | 14.3
25 | CCc1nnc(C(C)N2CCN(CCC(=O)NC3CC3)CC2)o1 (stereo not given) | 8.34
26 | CCC[C@H]1CN(C(=O)c2ccc3[nH]c(CO)nc3c2)C[C@@H]1N | 8.21
27 | O=C1CCCCCN1Cc1nc(C2(c3ccc(F)cc3)CCOC2)no1 (stereo not given) | 8.29
28 | CS(=O)(=O)Cc1noc(CN(Cc2ccco2)c2ccccc2)n1 | 3.02
29 | Cc1nc(C)c(C(=O)N2CCc3c(C)cccc32)o1 | 4.71
30 | O=C(Cn1cc(-c2ccccc2)cn1)N1CCNC1=O | 0.445
31 | COc1ccc(Cn2c(CCc3c(C)n[nH]c3C)n[nH]c2=O)cc1 | -3.53
32 | O=C(COc1ccc(-n2cccn2)nn1)N1CCCC1 | 3.54
33 | CO[C@@H]1CC[C@@H](NC(=O)CCc2ccc(Cl)cc2)[C@H]1O | 8.1
34 | CC(NC(=O)N1CCC1)c1ccc(S(N)(=O)=O)cc1 (stereo not given) | 7.72
35 | Cc1ccccc1C(=O)NC(C)CN1CCOC1=O (stereo not given) | 14.9
36 | CN(Cc1nc(CS(C)(=O)=O)no1)c1ccccc1 | 0.0849
37 | CN(C)CCN(Cc1ccc(C#N)cc1)C(=O)c1ccn(C)c(=O)c1 | 15.4
38 | CN(CCc1ncnn1C1Cc2ccccc2C1)C1CCS(=O)(=O)C1 (stereo not given) | -4.47
39 | Cn1ccnc1CNC(=O)CC1CCCCO1 (stereo not given) | -3.14
40 | CC(=O)N1CCN(C(=O)NC(C)Cn2ccnc2)CC1 (stereo not given) | -4.12
